Laboratory results from PMC5540273 (PLoS ONE, 2017).
Like-named read-outs stand apart in the source and are kept apart here.

Assays:
FLT1 = conditions: concentration: 1 μM, replicates: in singlicate; n = 1
FLT3-autoinhibited = conditions: concentration: 1 μM, replicates: in singlicate; n = 1
FLT3 = conditions: concentration: 1 μM, replicates: in singlicate; n = 1
FLT4 = conditions: concentration: 1 μM, replicates: in singlicate; n = 1
FRK = conditions: concentration: 1 μM, replicates: in singlicate; n = 1
FYN = conditions: concentration: 1 μM, replicates: in singlicate; n = 1
GAK = conditions: concentration: 1 μM, replicates: in singlicate; n = 1
GCN2(Kin.Dom.2,S808G) = tested on: T1, GCN2(Kin.Dom.2,S808G); conditions: concentration: 1 μM, replicates: in singlicate; n = 1
T1 construct: gene EIF2AK4

GRK1 = conditions: concentration: 1 μM, replicates: in singlicate; n = 1
GRK2 = tested on: T2, GRK2; conditions: concentration: 1 μM, replicates: in singlicate; n = 1
T2 construct: gene ADRBK1

GRK3 = tested on: T3, GRK3; conditions: concentration: 1 μM, replicates: in singlicate; n = 1
T3 construct: gene ADRBK2

GRK4 = conditions: concentration: 1 μM, replicates: in singlicate; n = 1
GRK7 = conditions: concentration: 1 μM, replicates: in singlicate; n = 1
GSK3A = conditions: concentration: 1 μM, replicates: in singlicate; n = 1
GSK3B = conditions: n = 1
HASPIN = tested on: T4, HASPIN; conditions: concentration: 1 μM, replicates: in singlicate; n = 1
T4 construct: gene GSG2

HCK = conditions: concentration: 1 μM, replicates: in singlicate; n = 1
HIPK1 = conditions: concentration: 1 μM, replicates: in singlicate; n = 1
HIPK2 = conditions: concentration: 1 μM, replicates: in singlicate; n = 1
HIPK3 = conditions: concentration: 1 μM, replicates: in singlicate; n = 1
[1] = concentration: 1 μM, replicates: in singlicate
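Further: KINOMEscan kinase panel screen.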

COC(=O)C(Cc1ccccc1)NC(=O)NC1CCN(c2ccnc(Nc3ccc(F)cc3)n2)C1 (stereo not shown) [GSK1379714]
%Inh (FLT1): 33%
%Inh (FLT3-autoinhibited): 5%
%Inh (FLT3): 2%
%Inh (FLT4): 0%
%Inh (FRK): 0%
%Inh (FYN): 0%
%Inh (GAK): 0%
%Inh (GCN2(Kin.Dom.2,S808G)): 6%
%Inh (GRK1): 100%
%Inh (GRK2): 0%
%Inh (GRK3): 58%
%Inh (GRK4): 1%
%Inh (GRK7): 0%
%Inh (GSK3A): 13%
%Inh (GSK3B; [1]): 6%
%Inh (HASPIN): 24%
%Inh (HCK): 4%
%Inh (HIPK1): 0%
%Inh (HIPK2): 0%
%Inh (HIPK3): 0%

Fc1ccc(-c2nn3cccc(F)c3c2-c2ccncc2)cc1 [GW475620]
%Inh (FLT1): 27%
%Inh (FLT3-autoinhibited): 2%
%Inh (FLT3): 0%
%Inh (FLT4): 25%
%Inh (FRK): 14%
%Inh (FYN): 16%
%Inh (GAK): 65%
%Inh (GCN2(Kin.Dom.2,S808G)): 0%
%Inh (GRK1): 0%
%Inh (GRK2): 6%
%Inh (GRK3): 0%
%Inh (GRK4): 26%
%Inh (GRK7): 0%
%Inh (GSK3A): 0%
%Inh (GSK3B; [1]): 11%
%Inh (HASPIN): 5%
%Inh (HCK): 15%
%Inh (HIPK1): 0%
%Inh (HIPK2): 0%
%Inh (HIPK3): 4%

Fc1ccc(-c2nc[nH]c2-c2ccncc2)cc1 [SB-217360]
%Inh (FLT1): 0%
%Inh (FLT3-autoinhibited): 0%
%Inh (FLT3): 5%
%Inh (FLT4): 9%
%Inh (FRK): 0%
%Inh (FYN): 0%
%Inh (GAK): 57%
%Inh (GCN2(Kin.Dom.2,S808G)): 0%
%Inh (GRK1): 25%
%Inh (GRK2): 0%
%Inh (GRK3): 11%
%Inh (GRK4): 19%
%Inh (GRK7): 0%
%Inh (GSK3A): 0%
%Inh (GSK3B; [1]): 13%
%Inh (HASPIN): 57%
%Inh (HCK): 20%
%Inh (HIPK1): 34%
%Inh (HIPK2): 10%
%Inh (HIPK3): 7%

COc1ccc2cc(-c3nc(-c4ccccc4C(C)C)[nH]c3-c3ccncc3)ccc2c1 [SB-660566]
%Inh (FLT1): 19%
%Inh (FLT3-autoinhibited): 4%
%Inh (FLT3): 0%
%Inh (FLT4): 22%
%Inh (FRK): 8%
%Inh (FYN): 12%
%Inh (GAK): 40%
%Inh (GCN2(Kin.Dom.2,S808G)): 4%
%Inh (GRK1): 0%
%Inh (GRK2): 0%
%Inh (GRK3): 34%
%Inh (GRK4): 0%
%Inh (GRK7): 0%
%Inh (GSK3A): 2%
%Inh (GSK3B; [1]): 17%
%Inh (HASPIN): 0%
%Inh (HCK): 0%
%Inh (HIPK1): 0%
%Inh (HIPK2): 0%
%Inh (HIPK3): 25%

Cc1ccc(NC(=O)Nc2ccc(Cl)cc2)cc1-c1ccc(C(=O)Nc2ccncc2)cc1 [GSK1398472]
%Inh (FLT1): 27%
%Inh (FLT3-autoinhibited): 3%
%Inh (FLT3): 22%
%Inh (FLT4): 0%
%Inh (FRK): 31%
%Inh (FYN): 0%
%Inh (GAK): 0%
%Inh (GCN2(Kin.Dom.2,S808G)): 17%
%Inh (GRK1): 0%
%Inh (GRK2): 0%
%Inh (GRK3): 17%
%Inh (GRK4): 25%
%Inh (GRK7): 0%
%Inh (GSK3A): 0%
%Inh (GSK3B; [1]): 7%
%Inh (HASPIN): 0%
%Inh (HCK): 0%
%Inh (HIPK1): 0%
%Inh (HIPK2): 0%
%Inh (HIPK3): 5%

c1ccc(-c2ccnc3[nH]ccc23)cc1 [SB-693578]
%Inh (FLT1): 1%
%Inh (FLT3-autoinhibited): 8%
%Inh (FLT3): 0%
%Inh (FLT4): 8%
%Inh (FRK): 0%
%Inh (FYN): 0%
%Inh (GAK): 90%
%Inh (GCN2(Kin.Dom.2,S808G)): 0%
%Inh (GRK1): 6%
%Inh (GRK2): 0%
%Inh (GRK3): 56%
%Inh (GRK4): 3%
%Inh (GRK7): 0%
%Inh (GSK3A): 22%
%Inh (GSK3B; [1]): 13%
%Inh (HASPIN): 60%
%Inh (HCK): 0%
%Inh (HIPK1): 4%
%Inh (HIPK2): 0%
%Inh (HIPK3): 34%

O=C1NC(=O)C(c2ccc(Cl)cc2)=C1Nc1cccc(Cl)c1 [SB-317651]
%Inh (FLT1): 0%
%Inh (FLT3-autoinhibited): 11%
%Inh (FLT3): 0%
%Inh (FLT4): 0%
%Inh (FRK): 0%
%Inh (FYN): 0%
%Inh (GAK): 0%
%Inh (GCN2(Kin.Dom.2,S808G)): 2%
%Inh (GRK1): 11%
%Inh (GRK2): 0%
%Inh (GRK3): 0%
%Inh (GRK4): 21%
%Inh (GRK7): 30%
%Inh (GSK3A): 0%
%Inh (GSK3B; 1 µM): 15%
%Inh (HASPIN): 0%
%Inh (HCK): 0%
%Inh (HIPK1): 19%
%Inh (HIPK2): 34%
%Inh (HIPK3): 0%

Nc1ncnc2occ(-c3ccc4c(c3)CCN4C(=O)Cc3cc(F)ccc3F)c12 [GSK2645446]
%Inh (FLT1): 6%
%Inh (FLT3-autoinhibited): 0%
%Inh (FLT3): 0%
%Inh (FLT4): 1%
%Inh (FRK): 0%
%Inh (FYN): 0%
%Inh (GAK): 0%
%Inh (GCN2(Kin.Dom.2,S808G)): 0%
%Inh (GRK1): 0%
%Inh (GRK2): 0%
%Inh (GRK3): 0%
%Inh (GRK4): 0%
%Inh (GRK7): 0%
%Inh (GSK3A): 0%
%Inh (GSK3B; [1]): 2%
%Inh (HASPIN): 0%
%Inh (HCK): 0%
%Inh (HIPK1): 0%
%Inh (HIPK2): 0%
%Inh (HIPK3): 0%

Cc1ccc(NC(=O)c2ccc(Cl)cc2)cc1-c1ccc(C(=O)Nc2ccncc2)cc1 [GSK1398467]
%Inh (FLT1): 37%
%Inh (FLT3-autoinhibited): 0%
%Inh (FLT3): 0%
%Inh (FLT4): 2%
%Inh (FRK): 30%
%Inh (FYN): 0%
%Inh (GAK): 1%
%Inh (GCN2(Kin.Dom.2,S808G)): 0%
%Inh (GRK1): 0%
%Inh (GRK2): 0%
%Inh (GRK3): 24%
%Inh (GRK4): 0%
%Inh (GRK7): 0%
%Inh (GSK3A): 3%
%Inh (GSK3B; [1]): 17%
%Inh (HASPIN): 0%
%Inh (HCK): 0%
%Inh (HIPK1): 0%
%Inh (HIPK2): 0%
%Inh (HIPK3): 3%

COc1cccc(C2=C(Nc3cc(Cl)c(O)c(Cl)c3)C(=O)NC2=O)c1 [SB-390767]
%Inh (FLT1): 20%
%Inh (FLT3-autoinhibited): 0%
%Inh (FLT3): 0%
%Inh (FLT4): 10%
%Inh (FRK): 20%
%Inh (FYN): 30%
%Inh (GAK): 100%
%Inh (GCN2(Kin.Dom.2,S808G)): 0%
%Inh (GRK1): 3%
%Inh (GRK2): 0%
%Inh (GRK3): 28%
%Inh (GRK4): 1%
%Inh (GRK7): 0%
%Inh (GSK3A): 44%
%Inh (GSK3B; 1 µM): 33%
%Inh (HASPIN): 0%
%Inh (HCK): 0%
%Inh (HIPK1): 0%
%Inh (HIPK2): 0%
%Inh (HIPK3): 20%

CN1c2ccc(-c3ccc(C(N)=O)cc3)cc2-c2[nH]ncc2S1(=O)=O
%Inh (FLT1): 5%
%Inh (FLT3-autoinhibited): 27%
%Inh (FLT3): 31%
%Inh (FLT4): 0%
%Inh (FRK): 0%
%Inh (FYN): 3%
%Inh (GAK): 6%
%Inh (GCN2(Kin.Dom.2,S808G)): 33%
%Inh (GRK1): 1%
%Inh (GRK2): 0%
%Inh (GRK3): 0%
%Inh (GRK4): 0%
%Inh (GRK7): 0%
%Inh (GSK3A): 25%
%Inh (GSK3B; [1]): 13%
%Inh (HASPIN): 28%
%Inh (HCK): 0%
%Inh (HIPK1): 41%
%Inh (HIPK2): 23%
%Inh (HIPK3): 19%
